PAD4 FP inh = human PAD4 inhibitors, primary screen, biochemical, fluorescence polarization, 1536-well format; Protein-arginine deiminase type-4 (Homo sapiens), Q9UM07; recombinant PAD4, RCA probe fluorescence polarization; inhibition, % at 6.36 µM; 0.41% of 330,000 active; AID 485272, 2010;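 active means percent inhibition above a cutoff equal to the mean of all tested compounds plus 3 SD, cut at about 15% in these data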;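 further: 0% = PAD4 with RCA probe and DMSO and 100% = probe without PAD4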
PME-1 inh = PME-1 inhibitors via competitive probe labeling, primary screen, biochemical, fluorescence polarization, FP-Rh probe, HTS. Protein phosphatase methylesterase 1 (Homo sapiens), Q9Y570. recombinant PME-1. inhibition, % at 5.9 µM. 0.53% of 320,000 active. AID 2130, 2009;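 active means inhibition above the campaign mean of all compounds plus 3 SD, cut at about 26% in these data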;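 further: competitive labeling of PME-1 active site by serine hydrolase directed probe; 0% = PME-1 with DMSO and 100% = wells lacking PME-1 enzyme; inhibitors block probe labeling so polarization falls and inhibition rises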
LYPLA1 counter = LYPLA1 inhibitors, primary screen, counter-screen for PME1 inhibitor project, biochemical, fluorescence polarization, FP-Rh probe ABPP; Acyl-protein thioesterase 1 (Homo sapiens), O75608; recombinant LYPLA1; inhibition, % at 5.9 µM; 0.16% of 320,000 active; AID 2174, 2009;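 active means inhibition above the mean of all tested compounds plus 3 SD, set per campaign, cut at about 14% in these data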;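 further: inhibitors block serine hydrolase probe labeling of LYPLA1 so polarization falls; 0% = enzyme with DMSO and 100% = wells lacking LYPLA1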
Target sequence (O75608 whole entry, looked up): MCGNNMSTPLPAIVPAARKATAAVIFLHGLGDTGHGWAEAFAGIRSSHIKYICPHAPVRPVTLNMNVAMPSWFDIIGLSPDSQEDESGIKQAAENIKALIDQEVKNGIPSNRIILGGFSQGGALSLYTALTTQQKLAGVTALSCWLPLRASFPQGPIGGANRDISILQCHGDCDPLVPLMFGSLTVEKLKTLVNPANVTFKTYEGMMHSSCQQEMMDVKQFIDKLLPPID
Fam108B inh = mouse Fam108B serine hydrolase inhibitors, primary screen, counter-screen for RBBP9 inhibitor project, biochemical, fluorescence polarization; AID 1947, 2009; 0.33% of 300,000 active; inhibition, % at 9.51 µM; recombinant Fam108B, FP-Rh probe fluorescence polarization;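 active means inhibition above the screen mean inhibition plus 3 SD, computed separately per campaign, cut at about 18% in these data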;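 further: inhibitors lower polarization as less probe binds the enzyme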
GSTO1 counter = inhibitors of recombinant GSTO1, primary screen, counter-screen for RBBP9 inhibitor project, biochemical, fluorescence polarization | 1.1% of 300,000 active | AID 1974, 2009 | activity-based probe fluorescence polarization | inhibition, % at 5.96 µM;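 active means inhibition above the campaign mean inhibition plus 3 SD, cut at about 35% in these data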;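 further: 0% = GSTO1-1 with DMSO and 100% = wells lacking GSTO1-1 enzyme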
Target sequence (P78417 whole entry, looked up): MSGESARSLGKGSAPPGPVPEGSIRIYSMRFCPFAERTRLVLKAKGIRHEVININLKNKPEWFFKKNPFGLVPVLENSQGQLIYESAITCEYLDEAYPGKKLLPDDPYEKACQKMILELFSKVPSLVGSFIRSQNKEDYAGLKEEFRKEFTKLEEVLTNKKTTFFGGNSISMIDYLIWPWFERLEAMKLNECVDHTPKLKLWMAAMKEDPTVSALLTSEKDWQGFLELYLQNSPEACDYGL
LYPLA2 counter = LYPLA2 inhibitors, primary screen, counter-screen for PME1 inhibitor project, biochemical, fluorescence polarization, FP-Rh probe ABPP; recombinant LYPLA2; AID 2177, 2009; 0.38% of 320,000 active; inhibition, % at 5.9 µM; Acyl-protein thioesterase 2 (Homo sapiens), O95372;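 active means inhibition above the screen-wide mean plus 3 SD, limit set per campaign, cut at about 26% in these data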;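 further: 0% = LYPLA2 with DMSO and 100% = wells lacking LYPLA2 enzyme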
Target sequence (O95372 whole entry, looked up): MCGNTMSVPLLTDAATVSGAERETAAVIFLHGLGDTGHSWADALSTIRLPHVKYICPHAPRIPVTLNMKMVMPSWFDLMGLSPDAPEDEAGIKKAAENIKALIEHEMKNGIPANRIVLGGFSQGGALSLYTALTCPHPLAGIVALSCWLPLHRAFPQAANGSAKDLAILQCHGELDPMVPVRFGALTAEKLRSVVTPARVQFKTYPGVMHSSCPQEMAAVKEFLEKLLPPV
LYPLA2 confirm = LYPLA2 inhibitors, retest, confirmation, counter-screen for PME1 inhibitor project, biochemical, fluorescence polarization, FP-Rh probe ABPP | inhibition, % at 5.9 µM | shares compounds with LYPLA2 counter | 72% of 1,100 active | recombinant LYPLA2;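 active means mean inhibition across replicates above the hit cutoff set in the primary screen, cut at about 26% in these data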;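 further: blocked labeling of the enzyme by serine hydrolase FP-Rh probe lowers polarization; 0% = enzyme with DMSO and 100% = wells lacking LYPLA2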
LYPLA2 gel ABPP = LYPLA2 inhibitors in proteome, late-stage follow-up, gel-based competitive ABPP, fluorescence, assay provider; inhibition, % at 20 µM; rhLYPLA2 in mouse brain proteome, gel ABPP FP-Rh; shares compounds with LYPLA2 counter; 30% of 150 active;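 active means inhibition of LYPLA2 enzyme probe labeling above about 50%, limit read from the data; inactive means inhibition below that limit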;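 further: loss of FP-Rh probe labeling of the LYPLA2 gel band measured as band density; 0% = DMSO only control band and 100% = blank gel background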
Starred values were filed as active, the others as inactive; nt = not tested or not shown. An excerpt weighted towards active compounds, which were near 1.8% of everything screened.

SMILES	PAD4 FP inh	PME-1 inh	LYPLA1 counter	Fam108B inh	GSTO1 counter	LYPLA2 counter	LYPLA2 confirm	others
CNC(=O)c1nc(C)c(C2(C)CC(c3cccc([N+](=O)[O-])c3)=NO2)s1 (stereo not drawn)	3.0	2.5	2.0	2.6	-1.8	26.0*	28.6*
COc1ccc(N2CCN(C(=O)CNS(=O)(=O)c3ccc(Br)s3)CC2)cc1	0.7	-2.9	9.8	-1.8	-2.8	27.0*	33.5*
O=[N+]([O-])c1ccc(OCCN2CCNCC2)cc1	0.2	4.9	4.7	1.6	1.9	28.6*	25.8*
O=C(CNc1ccc(Br)cc1)Nc1ccc(S(=O)(=O)N2CCCC2)cc1	0.6	3.8	-6.1	nt	nt	28.8*	19.4
O=[N+]([O-])c1ccc(Oc2ccc(F)cc2)c2ccncc12	-11.7	3.9	0.8	-2.6	9.6	56.6*	54.3*	LYPLA2 gel ABPP=12.0
COc1cc(/C=C(/C#N)c2ccccc2)ccc1Oc1ccc([N+](=O)[O-])cn1	0.4	0.6	-5.5	-3.0	-10.6	31.2*	30.8*
CC(C)NC(=O)c1ccc(-n2nc(C(F)(F)F)c3c2CCCC3)cc1	-5.9	-2.4	2.9	-7.6	-3.5	-8.0	nt
COc1cc(/C=C2\S/C(=N/S(=O)(=O)Cc3ccccc3)NC2=O)c([N+](=O)[O-])cc1OC	-9.3	-2.7	0.3	3.7	7.1	6.7	nt
COc1cc(/C=C2/NC(=O)N(Cc3ccccc3F)C2=O)ccc1Oc1ccc([N+](=O)[O-])cn1	2.3	7.5	-2.0	-6.7	0.5	62.0*	72.4*
COc1ccc(C2/C=C\CN3CCC[C@H]3C(=O)N2Cc2ccc(F)cc2)cc1 (stereo partly drawn)	0.7	nt	nt	nt	nt	nt	nt
O=[N+]([O-])c1ccc(Oc2cccc(Br)c2)c2ccncc12	-5.5	10.3	11.2	6.4	20.4	80.6*	79.0*	LYPLA2 gel ABPP=57.0*
O=C(Nc1ccnc(-c2ccncc2)n1)C1CC1	-0.7	0.7	-0.5	-3.5	4.6	1.3	nt
N#Cc1ccc(OCC(=O)N2CCN(c3ccc(C(F)(F)F)cn3)CC2)cc1	-8.9	3.9	3.7	nt	nt	64.1*	32.3*
COc1ccc(NC(=S)Nc2ccccc2)cc1	0.1	-1.8	-2.5	-2.4	2.9	0.5	nt
CCOC(=O)CC1CCCCN1C(=O)c1cc(COc2cccc3cnccc23)on1 (stereo not drawn)	-3.6	1.7	0.0	6.1	-1.8	4.1	nt
CC1(C)Cc2c(sc3[nH]c(=S)[nH]c(=O)c23)CO1	-2.3	-2.1	0.1	-0.4	10.2	-6.8	nt
CC1=NN(c2ccccc2)C(=O)/C1=C\c1ccc(Oc2ccc([N+](=O)[O-])cc2[N+](=O)[O-])cc1	51.1*	9.1	12.0	6.3	76.6*	40.7*	30.9*
O=C(Nc1ccc(S(=O)(=O)N2CCCC2)cc1)c1c(F)cccc1F	-1.7	7.2	-0.9	-2.2	4.1	27.6*	0.3
CS(=O)(=O)Nc1cccc(C2=NN(S(C)(=O)=O)C(c3ccc4c(c3)OCO4)C2)c1 (stereo not drawn)	-0.6	15.3	-2.8	1.7	0.5	5.2	nt
CCN(CC)c1ccc(NC(=O)Nc2ccccc2C(F)(F)F)cc1	-9.8	-3.7	-1.9	0.0	1.4	-7.9	nt
O=C(c1ccc(S(=O)(=O)N2CCCC2)cc1)N1CCC(CN2C(=O)c3cccc4cccc(c34)C2=O)CC1	-2.1	-3.5	5.0	-3.9	-16.2	26.8*	15.9
COC(=O)CCC(=O)OC1(C)C(=O)C2=CN(Cc3ccco3)C(c3ccc(OC)cc3)=CC2=C(Br)C1=O (stereo not drawn)	-17.5	-0.2	-9.1	5.8	6.1	-8.2	nt
COc1ccc(CCN(C)Cc2c(O)ccc3ccccc23)cc1OC	-1.2	8.1	1.1	-4.6	-3.8	-2.7	nt
Cc1nc2ccccc2nc1OCC(=O)Nc1ccc2ccccc2c1	-5.3	-8.8	0.0	3.1	2.8	32.5*	11.6
Cc1ccccc1NC(=O)CN1C(=O)S/C(=C\c2cccn2-c2cccc(C(=O)O)c2)C1=O	7.1	-5.0	-8.7	-3.4	3.2	50.0*	74.3*	LYPLA2 gel ABPP=64.0*
SMILES	PAD4 FP inh	PME-1 inh	LYPLA1 counter	Fam108B inh	GSTO1 counter	LYPLA2 counter	LYPLA2 confirm	others
Cc1cc(C)c(OCC(=O)Nc2ccc(N3CCOCC3)cc2)c(Br)c1	0.0	6.0	2.1	2.2	-3.9	27.8*	1.0
CC(C)CCN1C(=O)c2ccc(C(=O)NCc3ccco3)cc2C1=O	7.4	2.9	6.8	2.9	0.5	28.4*	21.4
O=C(NCCNC(=O)c1cc(OCC(F)(F)F)ccc1OCC(F)(F)F)Nc1ccc(OC(F)(F)F)cc1	0.8	-10.8	10.9	-11.1	-4.3	25.8*	35.1*
O=[N+]([O-])c1ccc(N2CCN(c3ccc([N+](=O)[O-])cc3CO)CC2)c(CO)c1	2.8	-1.4	4.0	-2.3	-4.7	27.1*	30.2*
COc1ccccc1Oc1ccc2c(c1)C(=O)N(c1cccc(O)c1)C2=O	0.1	-5.4	-8.7	-3.5	2.6	51.2*	50.8*	LYPLA2 gel ABPP=34.0
CCc1nc(N2CCN(C(C)=O)CC2)c2c3c(sc2n1)CC(C(C)(C)C)CC3 (stereo not drawn)	-3.7	-3.8	0.6	-1.1	-8.2	1.7	nt
Cc1ccc(Cn2ccsc2=NC(=O)COC(=O)c2ccc(NC(=O)CC#N)cc2)cc1	-16.6	11.3	-8.1	-6.5	-76.3	-6.4	nt
O=C1/C(=C\c2ccco2)SC(=S)N1C1CCCCC1	-8.6	-5.2	-3.2	1.9	-3.3	-3.9	nt
CN(C)S(=O)(=O)NC(=O)C1=C(N2CCCC2)COC1=O	-0.2	nt	nt	nt	nt	nt	nt
O=C(NCCCn1cccn1)C1CCC(=O)N(CCc2ccccc2)C1 (stereo not drawn)	-3.6	1.0	3.2	3.2	5.1	0.1	nt

Assay outcomes: PubChem, The Scripps Research Institute Molecular Screening Center
